Compound activity from PubChem BioAssay.
HT1080 IDH1KD tx: HT-1080 IDH1 knockdown cell toxicity (counter line). 360,000 tested, 2% active. Potency, µM (highest dose often 46.1 µM), without a hit: at the highest dose activity, negative = toxicity, usual class: cytotoxic. AID 686971. HT-1080 IDH1 knockdown viability, ATP luminescence, 48 h;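 also: 0% = DMSO wells and -100% = cell-free medium wells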
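CellTiter-Glo luminescence after 48 h compound exposure at 37 degrees C of IDH1-knockdown HT-1080 cells in 5% FBS RPMI. %Activity scaled between DMSO wells and cell-free media wells, with curves fitted and assigned curve classes.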
HT1080-NT tox: kills 2HG-producing HT-1080-NT fibrosarcoma cells; HT-1080-NT fibrosarcoma viability, CellTiter-Glo ATP luminescence, 48 h; Potency, µM (doses to about 46.1 µM), inactives show top-dose activity, negative = less viability, hits mostly cytotoxic; 360,000 tested, 1.6% active; AID 686970;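 also: NT is the 2HG producing partner of a matched IDH1 knockdown line; 0% = DMSO-treated cells and -100% = media-only wells without cells; nearly all actives have a fitted effect of over 55% in size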
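Compounds were tested in concentration-response format on HT-1080-NT cells for 48 hours at 37 degrees C. Cell viability came from CellTiter-Glo luminescence; curves were classified by r2, response magnitude and activity.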
HepG2 viability: HepG2 cytotoxicity, counter-screen for TGF-b inhibitors | HepG2 CAGA-GFP viability, ATP luminescence, 18 h | Potency, µM (titrated, usually from 46.1 µM), without a hit: top-dose activity change, negative = cytotoxicity, most hits filed as cytotoxic | 410,000 tested, 0.76% active
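CellTiter-Glo luminescence gave cytotoxicity after 18 hours at 37 degrees C. The cells were HepG2 CAGA-GFP in 1% FBS DMEM, stimulated with 500 pg/mL TGF-beta after compound addition. %Activity was normalised to no-cell wells (complete cell-killing) and DMSO (no toxicity), and curves were fitted and classified.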
TGFb SMAD3 inh: TGF-b pathway inhibition; HepG2 CAGA-GFP TGF-b/SMAD3 reporter, GFP fluorescence, 18 h; TGF-beta stimulated, 500 pg/mL final; Potency, µM (titrated, usually from 46.1 µM), without a hit: top-dose activity, negative = inhibition, usual class: inhibitors; 410,000 tested, 1.2% active; also: % is scaled to controls: 0 for no effect and ±100 for the full control effect; nearly all actives have a fitted effect of over 65% in size
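Using HEPG2 CAGA-GFP reporter cells at 1000 cells/well, we pinned test compounds, stimulated with recombinant TGF-beta (500 pg/mL final) and measured total well GFP after 18 h.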
DT40 TDP1 CPT: growth inhibition of DT40 Tdp1-/-;hTDP1 cells with camptothecin (screen for TDP1 inhibitors). chicken DT40 Tdp1-/-;hTDP1 cells + 20 nM CPT, ATP luminescence, 48 h. Potency, µM (series often up to 46.2 µM), without a hit: at the top dose activity change, negative = growth inhibition, hits mostly inhibitors. 420,000 tested, 12% active; also: % is scaled to controls: 0 for no effect and ±100 for the full control effect; nearly all actives have a fitted effect of over 55% in size
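Chicken DT40 Tdp1-/- cells stably complemented with human TDP1 were seeded at 400 cells/well in medium containing 20 nM camptothecin, exposed to pin-transferred compounds, and grown at 37 °C for at least 48 hr. Viability was read as ATP luminescence.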
DT40 TDP1 no CPT: qHTS for Inhibitors of human tyrosyl-DNA phosphodiesterase 1 (TDP1): qHTS in cells in absence of CPT; DT40 Tdp1-/- hTDP1 cells, no CPT, ATP luminescence, 48 h; Potency, µM (series often up to 46.2 µM), for the others: top-dose activity change, negative = growth inhibition, usual class: inhibitors; 420,000 tested, 15% active; AID 686978, 2013; also: % is scaled to controls: 0 for no effect and ±100 for the full control effect; nearly all actives have a fitted effect of over 55% in size
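Camptothecin absent (DMSO only). Human TDP1-complemented DT40 knockout cells, 400 cells/well, 37 °C for minimum 48 hr; ATP measured via CellTiter-Glo, 30 min dark incubation, luminescence.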
An asterisk follows results filed as active; ? = inconclusive; / = no result shown; ! = repeats disagree; [ ] = dose if it differs, or a comment. An excerpt weighted towards active compounds, which were near 17% of everything screened. Calls follow the shape of the dose curve; as a rule, active = well fitted curve in the direction sought with a large enough effect; inconclusive = small, poorly fitted or top-dose-only effect, or another doubt; inactive = no such curve, though single readings can be large; an effect the other way counts as inactive or inconclusive. Potency is read from the fitted curve at half-maximal effect.

SMILES	HT1080 IDH1KD tx	HT1080-NT tox	HepG2 viability	TGFb SMAD3 inh	DT40 TDP1 CPT	DT40 TDP1 no CPT
O=C(CCS(=O)(=O)c1ccccc1)Nc1nc(-c2cccs2)cs1	-16%	-10%	-61%	?	?	21µM*
COc1cccc(/C=C(\C(=O)O)c2ccccc2)c1	15%	17%	-14%	-28%	4%	-3%
CSc1ccccc1NC(=O)c1ccccc1C	3%	1%	-19%	-4%	-16%	-14%
Cc1cccc(NS(=O)(=O)c2ccc(Cl)cc2)n1	-2%	-13%	5%	37%	-2%	-12%
Cc1ccc(C(=O)N(Cc2ccccc2)C(C)(C)C)cc1C	-5%	3%	3%	?	16µM*	15µM*
CN(CC(=O)NCC(=O)Nc1ccc(F)cc1)CC(=O)Nc1ccc(Cl)c(C(F)(F)F)c1	-11%	-1%	-43%	?	-27%	-19%
Cc1cc(OCC(=O)Nc2cc(-c3nc4ncccc4o3)ccc2C)ccc1Cl	/	/	0%	5%	?	?
O=c1[nH]c(SCc2nc3c(cnn3-c3ccccc3)c(=O)[nH]2)nc2ccccc12	?	-21%	-13%	4%	?	21µM*
C=C1C=CS(=O)(=O)N(C(C)C(=O)OC)C1 (centres undefined)	/	/	4%	4%	/	/
COc1ccc2[nH]c3c(c2c1)CCN1C(=O)C(CC(=O)NCc2ccco2)C[C@H](C(=O)N2CCOCC2)[C@@]31CCC1CCCC1 (some centres undefined)	-3%	-1%	-3%	?	?	?
Cc1ccc(N=Nc2ccc3ccccc3c2O)cc1	-14%	?	5%	0%	?	?
c1ccc(C[C@H]2CN=C(Nc3ccccc3)N2CCC2CCCC2)cc1	?	?	-14%	-2%	?	15µM*
COC(=O)C1=CN(c2ccc3c(c2)OCO3)C(N)=C(C#N)C1c1ccc(-c2ccccc2)cc1 (centres undefined)	3.3µM*	5.2µM*	/	/	5.8µM*	6.5µM*
CCCCCCN1Cc2ccccc2C1	4%	12%	2%	-21%	1%	-20%
CCOC(=O)N1CCN(Cc2ccc3c(c2)CN(C(=O)c2noc4c2CCCC4)CCO3)CC1	/	/	/	/	-13%[9.04 µM]	21µM*
CCCCCCCCN1C(=O)[C@H](CC(=O)NCCCN2CCCC2=O)C[C@@]2(C(=O)OC)CC(C)(C)CC=C12	?	?	/	/	13µM*	13µM*
CC1=C(C(=O)N(C)C)CC(CC(=O)NCc2ccco2)C(=O)N1CCC1=CCCCC1 (centres undefined)	4%	5%	-1%	-3%	-2%	-11%
CCOC(=S)SCC(=O)Nc1nc(C)c(C)s1	-7%	?	-43%	?	16µM*	21µM*
CC(C)C(=O)NC(c1cccs1)c1cc([N+](=O)[O-])c2cccnc2c1O (centres undefined)	7.3µM*	?	-34%	?	?	?
Cc1ccc(S(=O)(=O)c2nc(-c3ccc(F)cc3)oc2SCC(N)=O)cc1	-18%	-16%	9%	-2%	0%	-9%
COc1ccc(Cc2noc(CN3CCN(Cc4csc(C)n4)CC3)n2)cc1OC	4%	5%	7%	3%	-1%	-28%
CCOC(=O)Cc1csc(N/N=C/c2ccc(C(F)(F)F)cc2)n1	8%	8%	-6%	-9%	9%	-7%
